Reference: the emibetuzumab library of Makowski et al. (2022)
The other results are listed elsewhere or left out. The true hit rate is not given.

B1: VH:VL chains; a variant is named by its letters at X, in order (parent)
chain 1: QVQLVQSGAEVKKPGASVKVSCKASGYTFTDYXMHWVRQAPGQGLEWMGXVNPNXXXTTYNQKFEGRVTMTTDTSTSTAYMELRSLRSDDTAVYYCARXNXLDXWGQGTTVTVSS
chain 2: DIQMTQSPSSLSASVGDRVTITCSVSSSVSSIYLHWYQQKPGKAPKLLIYSTSNLASGVPSRFSGSGSGTDFTLTISSLQPEDFATYYCQVYSGYPLTFGGGTKVEIK

Variants of: B1
Assay: yeast display scFab, FACS + sequencing
Settings: with MET
Summary of the method: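 Two magnetic rounds on Protein A beads coated with HGFR-Fc, followed by FACS, were used to enrich a yeast surface scFab library mutated in the heavy-chain CDRs. FACS gated the top 50% antigen-positive cells after 3 h labelling at room temperature with 1 nM HGFR-Fc and anti-Myc in PBSB plus 1% milk. Binding to the antigen was scored positive when a sequence occurred in both antigen-positive samples from deep sequencing and negative when it occurred only in the input.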

Row | Variant | antigen binding call
1 | VRTRAAVD | binds
2 | VTTRASGD | no binding
3 | VTTRAAVS | no binding
4 | VRERSSVD | no binding
5 | VRTRASVD | binds
6 | VRAGADVD | no binding
7 | YTAGSDGV | no binding
8 | VAGAGYGA | no binding
9 | VKGEGYGA | no binding
10 | VKGRGYGA | binds
11 | YKGRGYGA | binds
12 | VRAKGAGY | binds
13 | VRRGDVGV | no binding
14 | VRRGDAGY | binds
15 | VKAKDAGY | no binding
16 | VRRGDDVY | no binding
17 | VRKKGYVY | no binding
18 | VEGGGSSV | no binding
19 | DREEGDWA | no binding
20 | DRGGDAVA | no binding
21 | VRGGDAVA | binds
22 | VRGGDAVS | binds
23 | VRGGDAAS | binds
24 | VRGRDDSA | no binding

Row | Variant | antigen binding call
25 | VRGGDDGS | no binding
26 | VRGGDAVY chain 1 G44D | no binding
27 | VAGGDAVA | no binding
28 | VRGRDAVS | binds
29 | VEGGGAAS | no binding
30 | VAGGDAAA | no binding
31 | VRGKAAVS | no binding
32 | DTGTGDWV | no binding
33 | SEEEGDAV | no binding
34 | VKGAGDLA | no binding
35 | VRRTDFVA | no binding
36 | VGGTDFVA | binds
37 | VGGTSDVA | no binding
38 | VGGGADGA | no binding
39 | VKRATVLA | no binding
40 | VRRRSSLA | binds
41 | VKRRSSLA | binds
42 | VKRRSVGA | no binding
43 | YRRESSGY | binds
44 | YRREGSGV | binds
45 | YRRESSGV | binds
46 | DGERDYSD | no binding
47 | YRERGSWV | binds
48 | FRERGSWV | binds

Row | Variant | antigen binding call
49 | DREEGSWV | no binding
50 | VRERGSWV | binds
51 | VEEEGSWV | no binding
52 | YRERGAWV | binds
53 | VRERGDWV | no binding
54 | VTGEDAGD | no binding
55 | YRRGSSLF | binds
56 | YRRGSSVF | binds
57 | YREEGDVF | no binding
58 | YRGANSVF | binds
59 | YRGGGSVF | binds
60 | VTGGDDSA | no binding
61 | VAGTGSSA | no binding
62 | VGGGADGV | no binding
63 | VEGAASWV | no binding
64 | AAGRAYGA | no binding
65 | YRRGGSVF | binds
66 | YRTGAAAD | binds
67 | YRGAASSD | binds
68 | YRRAADSD | no binding
69 | DETGGSSD | no binding
70 | YRTGAASD | binds
71 | YRTGASSD | binds
72 | YAGGTSSD | no binding

Row | Variant | antigen binding call
73 | SEARSSGY | no binding
74 | VTGEDSSD | no binding
75 | FRGESSAD | binds
76 | FRGGDSAD | binds
77 | DRGGDDAD | no binding
78 | FRGESSWD | binds
79 | DRGGDVSD | no binding
80 | VKGGNVGV | no binding
81 | FRRRGAAA | binds
82 | SRRRGSAA | binds
83 | DRRRGSGA | no binding
84 | FRRRGAVA | binds
85 | FRRRGSAA | binds
86 | VETEGDGF | no binding
87 | VETGNSLV | no binding
88 | FRRGGAAA | binds
89 | FKGEGSLV | no binding
90 | FKARGALV | binds
91 | FKRRSASV | no binding
92 | FKKKDASV | binds
93 | FKARGASV | binds
94 | FKGEGYGV | no binding
95 | FKTKNYVV | no binding
96 | FKGEGDGV | no binding

Row | Variant | antigen binding call
97 | SKTKSDAV | no binding
98 | YAEESAGD | no binding
99 | DKEGGSLD | no binding
100 | YKEGGAGD | binds
101 | YKEGGSGD | binds
102 | DKEGGAAD | no binding
103 | DATGGDAD | no binding
104 | DTKAASGV | no binding
105 | VEAGDDVV | no binding
106 | DRAGDAGS | no binding
107 | YRRGDAGS | binds
108 | YRRGSASS | binds
109 | YRRGSAGS | binds
110 | SRKKGDGS | no binding
111 | SRRGSASS | binds
112 | SRRGGYVS | no binding
113 | VEGGTDVV | no binding
114 | VATGSSGA | no binding
115 | YRRGSSGS | binds
116 | YRRGGSGS | binds
117 | YAEKDFGV | no binding
118 | ATAGSAAV | no binding
119 | VEGGGYGV | no binding
120 | VRGRGYGV | binds

Row | Variant | antigen binding call
121 | VRGTGVAV | no binding
122 | VRGRGVAV | binds
123 | YRGRGVAV | binds
124 | YRAGGVAV | binds
125 | VKGRAYGV | no binding
126 | VEGRGDAV | no binding
127 | VRKGGVAV | no binding
128 | VTTKGDVF | no binding
129 | SEARSYVV | no binding
130 | DTREGDAV | no binding
131 | VKAGSAAA | binds
132 | VEGGGAAA | no binding
133 | YKAKGAAA | binds
134 | YKAGDAAA | binds
135 | YKAGDDGA | no binding
136 | VEAGDAAA | no binding
137 | VKAKGAAA | binds
138 | VKAGSDVA | no binding
139 | DAGGGAVA | no binding
140 | VTKETFSF | no binding
141 | YEGGTDGA | no binding
142 | STTRGAVA | no binding
143 | ATTRGAVA | no binding
144 | VKARNDLV | no binding

Row | Variant | antigen binding call
145 | YRGRDASF | binds
146 | YRGRDDWF | no binding
147 | YRGRDAGF | binds
148 | DAGKGSVD | no binding
149 | STATADWV | no binding
150 | VKGRADVD | no binding
151 | SAGRGVGS | no binding
152 | FAGGGDGD | no binding
153 | YRGRGVGS | binds
154 | YRGRGVGD | binds
155 | FRGRGVGD | binds
156 | FAGRGVGD | no binding
157 | FRGRGDGD | binds
158 | YTGEDAVA | no binding
159 | FRGKADVD | no binding
160 | YRGRGVSS | binds
161 | DRGRGDVV | no binding
162 | FRGRGDVV | binds
163 | FRGRGDVD | binds
164 | DGGRGDVV | no binding
165 | FRGRGDGY | binds
166 | AATTSFVV | no binding
167 | YRGKGVGD | binds
168 | FRGRSYVD | no binding

Row | Variant | antigen binding call
169 | FRGRGSVD | binds
170 | AATTDAGD | no binding
171 | DGAKGDGV | no binding
172 | SRRRGAWY | binds
173 | ARTRTAWY | no binding
174 | ARRRGAWY | binds
175 | YRGRGSVY | binds
176 | SKGRSDVY | no binding
177 | FRGRGALY | binds
178 | VKGRTSVY | no binding
179 | SKGRADVY | no binding
180 | SKGRGAVY | binds
181 | YKGRGSVY | binds
182 | YTEAADGA | no binding
183 | VRAGADWY | no binding
184 | VAKKNASF | no binding
185 | FKGRGAVY | binds
186 | YKGRGFVY | no binding
187 | FRGRDALY | binds
188 | FKGGGAVY | no binding
189 | FKEAGAVY | no binding
190 | FRGRDSGY | binds
191 | FRGRDYGY | no binding
192 | YRGRGFVY | binds

Row | Variant | antigen binding call
193 | FRTRDSGY chain 1 V68I | no binding
194 | ARAGSFWA | no binding
195 | YKGRGSVD | binds
196 | FRGGSVGY | no binding
197 | FRGRGAVY | binds
198 | FRGGSAVY | binds
199 | FTEGDSGY | no binding
200 | FRTEGSGY | binds
201 | YRGRGVVY | binds
202 | YAGRGDVY | no binding
203 | FRGRGSVY | binds
204 | YRGANVVY | no binding
205 | AGRGADLS | no binding
206 | YKGAAFWA | no binding
207 | YKGAGAWA | binds
208 | YTGTSAWA | no binding
209 | YRGAGAWA | binds
210 | VEGGGYSV | no binding
211 | DAARGSSV | no binding
212 | YKARGSSS | binds
213 | YRARGSSS | binds
214 | YKARTSSS | binds
